VDR inh: blocks the human vitamin D receptor; P11473; VDR-SRC2-3 peptide fluorescence polarization, 2 h; Potency, µM, for the others: max response, negative = inhibition, hits mostly inhibitors; 400,000 compounds, 0.93% hits; note: % is set by controls: 0 for no effect and ±100 for the full control effect
Target sequence (P11473 whole entry, looked up): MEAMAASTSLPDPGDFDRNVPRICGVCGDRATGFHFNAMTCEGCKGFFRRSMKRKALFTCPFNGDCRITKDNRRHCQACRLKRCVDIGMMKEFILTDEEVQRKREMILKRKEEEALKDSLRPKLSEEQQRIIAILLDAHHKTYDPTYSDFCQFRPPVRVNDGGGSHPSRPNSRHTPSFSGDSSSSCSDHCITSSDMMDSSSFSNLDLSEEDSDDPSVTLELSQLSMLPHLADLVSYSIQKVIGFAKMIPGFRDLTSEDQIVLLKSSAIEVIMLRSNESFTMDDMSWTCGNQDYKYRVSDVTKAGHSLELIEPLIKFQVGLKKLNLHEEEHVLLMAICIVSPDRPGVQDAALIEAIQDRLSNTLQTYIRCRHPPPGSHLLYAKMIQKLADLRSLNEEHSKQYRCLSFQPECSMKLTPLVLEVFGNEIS
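Compounds are added to VDR with labelled SRC2-3 coactivator peptide and held 2 h at room temperature. Inhibition of the VDR–peptide interaction is then read as a change in fluorescence polarization.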
HP1b binding inh: HP1-beta chromodomain-methylated histone interaction inhibition; AlphaScreen HP1-beta / biotin-H3K9me3 peptide binding; Potency, µM (series often up to 114 µM), for inactives: top-dose activity change, negative = inhibition, most hits filed as inhibitors; 390,000 compounds, 0.56% hits; AID 540317; note: nearly all actives have a fitted effect of over 70% in size
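HP1-beta protein (50 nM final) preincubated 30 min at room temperature with biotinylated H3(1-18)K9me3 peptide (50 nM) in PBS pH 7.4, 0.01% Tween-20, then compound added for 30 min. AlphaScreen streptavidin donor/nickel chelate acceptor beads (10 ug/mL final), 30 min dark, luminescence read.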
G9a block: inhibitors of human histone lysine methyltransferase G9a; Q96KQ7; G9a H3K9 monomethylation, AlphaScreen, 2 h; Potency, µM (top dose mostly 102 µM), for the others: at the top dose activity, negative = inhibition, most hits filed as inhibitors; 350,000 compounds, 8.8% hits; AID 504332; note: % is set by controls: 0 for no effect and ±100 for the full control effect; nearly all actives have a fitted effect of over 75% in size
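Quantitative HTS format: methyltransferase activity on a biotin-tagged H3K9 peptide is measured by AlphaScreen, using a rabbit anti-monomethyl-H3K9 antibody with streptavidin donor and anti-IgG acceptor beads. Final levels are 20 nM enzyme, 500 nM peptide, 20 uM SAM; 2 h RT.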
JMJD2A Tudor: inhibitors of human JMJD2A Tudor domain | AlphaScreen JMJD2A-Tudor / H3K4me3 peptide binding | O75164 | Potency, µM (doses to about 114 µM), inactives show at the highest dose activity change, negative = inhibition, hits mostly inhibitors | 390,000 compounds, 4.4% hits | AID 504339; note: % is set by controls: 0 for no effect and ±100 for the full control effect; nearly all actives have a fitted effect of over 50% in size
PLK1 PBD inh: PLK1 (human) polo-box domain binding inhibition; Potency, µM, for the others: max response, negative = inhibition, hits mostly inhibitors; P53350; Plk1 PBD binding of FITC phosphopeptide, fluorescence polarization; 360,000 compounds, 2.8% hits; AID 720504; note: series mostly up to about 57 µM; % is set by controls: 0 for no effect and ±100 for the full control effect; nearly all actives have a fitted effect of over 65% in size
BAZ2B inh: inhibitors of human BAZ2B bromodomain; Q9UIF8; AlphaScreen BAZ2B-H3K14Ac peptide displacement; Potency, µM (highest dose often 114 µM), inactives show at the highest dose activity change, negative = inhibition, hits mostly inhibitors; 360,000 compounds, 4.4% hits; AID 504333; note: % is set by controls: 0 for no effect and ±100 for the full control effect; nearly all actives have a fitted effect of over 60% in size
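BAZ2B 50 nM plus b-H3(5-23)K14Ac 50 nM, PBS pH 7.4/0.01% Tween-20, 30 min RT; compound added (max 110 uM), 30 min RT; streptavidin donor/Ni-chelate acceptor beads 10 ug/mL final, 20 min dark; AlphaScreen read.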
The depositor's hits bear a star; [ ] = dose if it differs, or a comment. Compounds with a hit are over-represented: about 11% of the library has one in this group of screens. Calls come from the whole dose curve; as a rule, active = well fitted curve in the direction sought with a large enough effect; inconclusive = small, poorly fitted or top-dose-only effect, or another doubt; inactive = no such curve, though single readings can be large; an effect the other way counts as inactive or inconclusive. Potency is the fitted concentration of half-maximal effect.

CC(C)(C)C1CCc2c(sc(NC(=O)c3ccco3)c2C(N)=O)C1 (stereo not drawn) was read as VDR inh 3%, HP1b binding inh 33%, G9a block 5%[59 µM], JMJD2A Tudor -15%[11.4 µM], PLK1 PBD inh -5% and BAZ2B inh 5%.
Screening COc1cc(C(=S)N2CCCCC2)ccc1O returned VDR inh -13%, HP1b binding inh 16%, G9a block 50µM*, JMJD2A Tudor 0%, PLK1 PBD inh inconclusive and BAZ2B inh -2%.
Screening O=C(OCc1ccccc1)c1cccnc1Cl returned VDR inh 2%, HP1b binding inh 37%, G9a block 37%, JMJD2A Tudor 25%, PLK1 PBD inh 0% and BAZ2B inh 18%.
`CCCCNCCCOc1cccc(Cl)c1Cl` gave VDR inh 15%, HP1b binding inh 13%, G9a block inconclusive, JMJD2A Tudor -10%, PLK1 PBD inh -13% and BAZ2B inh 8%.
`CN1CCN(c2ccc(S(=O)(=O)N3CCCCC3)cn2)CC1` gave VDR inh 9%, HP1b binding inh 37%, G9a block -15%, JMJD2A Tudor -4%, PLK1 PBD inh 2% and BAZ2B inh 8%.
`CCC(CO)Oc1cc(NCc2ccc(O)cc2)c2ncn(C(C)C)c2c1` (stereo not drawn) gave VDR inh -6%, HP1b binding inh 10%, JMJD2A Tudor inconclusive and PLK1 PBD inh -11%.
For O=C(c1ccc2c(c1)N(Cc1cccc(F)c1)C(=O)c1ccccc1S2)N1CCCC1 the results were VDR inh 5%, HP1b binding inh 14%, G9a block -20%[59 µM], JMJD2A Tudor -32% and BAZ2B inh inconclusive.
S=C(Nc1ccccc1)Nc1nc2ccccc2n1CCOc1ccccc1 was read as VDR inh -18%, HP1b binding inh -10%, G9a block -39%[59 µM], JMJD2A Tudor 45µM*, PLK1 PBD inh -22% and BAZ2B inh 6.3µM*.
`COc1ccc(OC)c(/C=C2\N=C(c3ccccc3)OC2=O)c1` gave VDR inh -1%, HP1b binding inh 37%, G9a block 11%[0.501 µM], JMJD2A Tudor 3%, PLK1 PBD inh 12µM* and BAZ2B inh 2%.
COC1=CC(=Cc2c(N)n3nc(CC(=O)N4CCOCC4)sc3nc2=O)C=C(OC)C1=O was read as VDR inh -20%, HP1b binding inh 3%[57 µM], G9a block inconclusive, JMJD2A Tudor inconclusive, PLK1 PBD inh 124% and BAZ2B inh 45µM*.
`CCOC(=O)c1cnc(SCC(=O)c2ccc(C)cc2)nc1N` gave VDR inh 11%, HP1b binding inh 15%, G9a block inconclusive, JMJD2A Tudor -5%, PLK1 PBD inh -9% and BAZ2B inh 0%.
Screening Cc1noc(C)c1COC(=O)c1csc2c1CCCC2 returned VDR inh 10%, HP1b binding inh 73%, G9a block 122%, JMJD2A Tudor 74%, PLK1 PBD inh -2% and BAZ2B inh 69%.
O=C(Nc1ccc(N2CCOCC2)cc1)C1(c2ccc(Cl)cc2)CCC1 was read as VDR inh 4%, HP1b binding inh -6%, G9a block 45µM*, JMJD2A Tudor -33%, PLK1 PBD inh -6% and BAZ2B inh inconclusive.
Screening CC(C)C[C@@H](CNCC(=O)[C@H](C)NC(=O)c1[nH]cnc1C(=O)N[C@@H](C)CN)NC(=O)c1nc[nH]c1C(=O)N[C@@H](C)C(=O)O returned VDR inh -8%, HP1b binding inh 66%, JMJD2A Tudor 50µM* and PLK1 PBD inh -9%.
For CCOC(=O)c1[nH]c2ccccc2c1NC(=O)c1ccccc1OCC the results were VDR inh -9%, HP1b binding inh 27%, G9a block -33%[59 µM], JMJD2A Tudor -33% and BAZ2B inh -11%.
Screening O=C(O)/C=C\C(=O)NNC(=O)c1cc(-c2ccccc2)n[nH]1 returned VDR inh 0%, HP1b binding inh 20%, JMJD2A Tudor 25µM*, PLK1 PBD inh -11% and BAZ2B inh 28µM*.
